# Measured values reported in the supplement of paper PMC3414501.
# Structures can show the parent of a compound that is named as a salt. Unmarked numbers belong to inactive results.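 Rule for the calls: active = HIS4 sensitivity z-score above 5 vs DMSO controls; inactive = score 5 or below.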
# System: S. cerevisiae NKY1551 his4x/his4B, sporulating
# Experiment: HIS4 meiotic recombination assay sensitivity score (z-score vs DMSO controls); higher = stronger inhibition of sporulation/recombination, active = hit call of the paper
# Procedure: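 NIH Clinical Collection compounds were added 1:100 from stock (about 100 µM final) to S. cerevisiae. Growth: average doubling time (AvgG) over 24 h of BY4741 (wild-type) or AD1-9 (drug-efflux-pump deficient) in rich media. HIS4: the his4x/his4B heteroallelic recombination reporter strain (SK1) was sporulated 5 h with compound at 30°C, then colony density was read on -his plates after 48 h. Sensitivity score = (compound − mean of 8 DMSO controls)/SD of DMSO controls. Hit cutoffs are >2 for growth and >5 for sporulation.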
row,SMILES,HIS4 meiotic recombination assay sensitivity score
1,"CNC(=N)NCCC[C@H](N)C(=O)O [omega-N-Methylarginine] (stock concentration (mM, diluted 1:100): 9.3)",-0.29
2,"COc1ccc(-c2cc(=O)c3c(OC)c(OC)c(OC)c(OC)c3o2)cc1OC [Nobiletin] (stock concentration (mM, diluted 1:100): 10)",1.02
3,"Cn1c(NCCN(CCO)CCCc2ccc([N+](=O)[O-])cc2)cc(=O)n(C)c1=O [Nifekalant hydrochloride] (stock concentration (mM, diluted 1:100): 9.2)",-0.61
4,"C#C[C@]1(O)CC[C@H]2[C@@H]3CCC4=CC(=O)CC[C@@H]4[C@H]3CC[C@@]21CC [Levonorgestrel] (stock concentration (mM, diluted 1:100): 10)",-2.79
5,"CC(C)OC(=O)CCC/C=C\C[C@@H]1[C@@H](CC[C@@H](O)CCc2ccccc2)[C@H](O)C[C@@H]1O [Latanoprost] (stock concentration (mM, diluted 1:100): 10.3)",0.65
6,"CC(C)c1ccc2oc3nc(N)c(C(=O)O)cc3c(=O)c2c1 [Amlexanox] (stock concentration (mM, diluted 1:100): 10)",0.07
7,"COc1ccc2[nH]c([S+]([O-])Cc3ncc(C)c(OC)c3C)nc2c1 (stereo not given) [Esomeprazole mg] (stock concentration (mM, diluted 1:100): 4.8)",0.32
8,"Cc1occc(=O)c1O [Maltol] (stock concentration (mM, diluted 1:100): 10)",0.46
9,"CCC1=C[C@H]2CN(C1)Cc1c([nH]c3ccccc13)[C@@](C(=O)OC)(c1cc3c(cc1OC)N(C)[C@H]1[C@@](O)(C(=O)OC)[C@H](OC(C)=O)[C@]4(CC)C=CCN5CC[C@]31[C@@H]54)C2 [Vinorelbine bitatrate] (stock concentration (mM, diluted 1:100): 7.2)",-0.36
10,"O=C1C(c2c(O)[nH]c3ccccc23)=Nc2ccccc21 [Indarubicin] (stock concentration (mM, diluted 1:100): 10)",-1.36
11,"O=C1[C@H](CC[C@H](O)c2ccc(F)cc2)[C@@H](c2ccc(O)cc2)N1c1ccc(F)cc1 [Ezetimibe] (stock concentration (mM, diluted 1:100): 10)",-0.94
12,"CCOC(=O)[C@H](CCc1ccccc1)N[C@H]1CCc2ccccc2N(CC(=O)O)C1=O [Benazepril hydrochloride] (stock concentration (mM, diluted 1:100): 9.2)",0.2
13,"CCC(C)n1ncn(-c2ccc(N3CCN(c4ccc(OCC5COC(Cn6cncn6)(c6ccc(Cl)cc6Cl)O5)cc4)CC3)cc2)c1=O (stereo not given) [Itraconazole] (stock concentration (mM, diluted 1:100): 10.1)",-1.94
14,"C=C1/C(=C\C=C2/CCC[C@]3(C)[C@@H]([C@H](C)/C=C/[C@@H](O)C4CC4)CC[C@@H]23)C[C@@H](O)C[C@@H]1O [Calcipotriol] (stock concentration (mM, diluted 1:100): 10.1)",2.61
15,"COc1ccc2c3c1O[C@H]1C[C@@H](O)C=C[C@@]31CCN(C)C2 [Galanthamine] (stock concentration (mM, diluted 1:100): 8.8)",-0.9
16,"CN1CCN(c2nc3cc(C(F)(F)F)ccc3n3cccc23)CC1 (stock concentration (mM, diluted 1:100): 10)",-0.17
17,"O=C(O)CCNC(=O)c1ccc(/N=N/c2ccc(O)c(C(=O)O)c2)cc1 [Balsalazide] (stock concentration (mM, diluted 1:100): 10)",-1.14
18,"Nc1nc2ccc(OC(F)(F)F)cc2s1 [Riluzole] (stock concentration (mM, diluted 1:100): 9.9)",6.83 (active)
19,"OCCN1C[C@H](O)[C@@H](O)[C@H](O)[C@H]1CO [Miglitol] (stock concentration (mM, diluted 1:100): 10)",-0.62
20,"COc1cc2nc(N3CCN(C(=O)C4CCCO4)CC3)nc(N)c2cc1OC (stereo not given) [Terazosin] (stock concentration (mM, diluted 1:100): 9.5)",0.92

row,SMILES,HIS4 meiotic recombination assay sensitivity score
1,"COCc1c(C(C)C)nc(C(C)C)c(/C=C/[C@@H](O)C[C@@H](O)CC(=O)O)c1-c1ccc(F)cc1 [Cerivastatin] (stock concentration (mM, diluted 1:100): 10)",0.17
2,"Nc1ccc2cn[nH]c2c1 [6-Aminoindazole] (stock concentration (mM, diluted 1:100): 10)",-0.24
3,"CC[C@H]1OC(=O)[C@H](C)C(=O)[C@H](C)[C@@H](O[C@@H]2O[C@H](C)C[C@H](N(C)C)[C@H]2O)[C@](C)(OC)C[C@@H](C)C(=O)[C@H](C)[C@H]2N(CCCCn3cnc(-c4cccnc4)c3)C(=O)O[C@]12C [Telithromycin] (stock concentration (mM, diluted 1:100): 10)",0.14
4,"Cc1ncc([N+](=O)[O-])n1CC(O)CCl (stereo not given) [Ornidazole] (stock concentration (mM, diluted 1:100): 10)",-0.66
5,"O=C(c1ccc(F)cc1)C1CCN(CCn2c(=S)[nH]c3ccccc3c2=O)CC1 [Altanserin] (stock concentration (mM, diluted 1:100): 10)",-0.6
6,"CNC(=C[N+](=O)[O-])NCCSCc1csc(CN(C)C)n1 [Nizatidine] (stock concentration (mM, diluted 1:100): 10)",-0.53
7,"Cc1c(C(=O)NN2CCCCC2)nn(-c2ccc(Cl)cc2Cl)c1-c1ccc(I)cc1 (stock concentration (mM, diluted 1:100): 10)",1.13
8,"CC(C(=O)O)c1ccc(CC2CCCC2=O)cc1 (stereo not given) [Loxoprofen sodium] (stock concentration (mM, diluted 1:100): 9.1)",-0.15
9,"C[C@H]1[C@H](OC(=O)CCC(=O)O)O[C@@H]2O[C@@]3(C)CC[C@H]4[C@H](C)CC[C@@H]1[C@@]24OO3 [Artesunate] (stock concentration (mM, diluted 1:100): 10)",0.08
10,"CC(C)(C)C(O)/C=C/c1ccc2c(c1)OCO2 (stereo not given) [Stiripentol] (stock concentration (mM, diluted 1:100): 10)",1.81
11,"CN1C(=O)CC[C@H]1c1cccnc1 [Cotinine] (stock concentration (mM, diluted 1:100): 10)",-1.15
12,"COc1cc(CNC(=O)CCCC/C=C/C(C)C)ccc1O [Capsaicin] (stock concentration (mM, diluted 1:100): 10)",2.12
13,"OCc1cccnc1 [3-Pyridinemethanol] (stock concentration (mM, diluted 1:100): 10)",0.73
14,"CCCCCCNC(=O)n1cc(F)c(=O)[nH]c1=O [Carmofur] (stock concentration (mM, diluted 1:100): 10.3)",-2.78
15,"CCCCN1CCCC1CNC(=O)c1cc(C#N)c2ccccc2c1OC (stereo not given) [Nafadotride] (stock concentration (mM, diluted 1:100): 10)",-0.64
16,"CCc1nn(CCCN2CCN(c3cccc(Cl)c3)CC2)c(=O)n1CCOc1ccccc1 [Nefazodone] (stock concentration (mM, diluted 1:100): 9.3)",3
17,"CCCCc1nc(Cl)c(CO)n1Cc1ccc(-c2ccccc2-c2nnn[nH]2)cc1 [Losartan potassium] (stock concentration (mM, diluted 1:100): 9.2)",-1.2
18,"Nc1nc(N)nc(-c2cc(Cl)ccc2Cl)n1 [Irsogladine maleate] (stock concentration (mM, diluted 1:100): 6.9)",-0.77
19,"CC(CCCCC(=O)Nc1ccc(C(F)(F)F)cc1)NCCc1cnc[nH]1 (stereo not given) (stock concentration (mM, diluted 1:100): 10)",-0.79
20,"CC[C@H](C)C(=O)O[C@H]1C[C@H](O)C=C2C=C[C@H](C)[C@H](CC[C@@H](O)C[C@@H](O)CC(=O)O)[C@H]21 [Pravastatin sodium] (stock concentration (mM, diluted 1:100): 9.5)",-0.46
